Screening data deposited in PubChem BioAssay by National Center for Advancing Translational Sciences (NCATS).
Only some compounds are listed: those with a hit (about 1.3% of all), similar ones and a draw of the others.
RXFP1 ag: qHTS Assay for Agonists of the Relaxin Receptor RXFP1; AID 2676, 2010; hit rate 0.3% among 370,000; Potency, µM (series often up to 57.5 µM), most hits filed as activators; HEK293T-RXFP1 cAMP TR-FRET, 30 min; response scale: percent of porcine relaxin response, buffer zero; Relaxin receptor 1 (Homo sapiens), Q9HBX9; active = well fitted activation curve with a large enough effect; inconclusive = small, poorly fitted or top-dose-only effect; also: nearly all actives have a fitted effect of over 60% in size
Target sequence (Q9HBX9 whole entry, looked up): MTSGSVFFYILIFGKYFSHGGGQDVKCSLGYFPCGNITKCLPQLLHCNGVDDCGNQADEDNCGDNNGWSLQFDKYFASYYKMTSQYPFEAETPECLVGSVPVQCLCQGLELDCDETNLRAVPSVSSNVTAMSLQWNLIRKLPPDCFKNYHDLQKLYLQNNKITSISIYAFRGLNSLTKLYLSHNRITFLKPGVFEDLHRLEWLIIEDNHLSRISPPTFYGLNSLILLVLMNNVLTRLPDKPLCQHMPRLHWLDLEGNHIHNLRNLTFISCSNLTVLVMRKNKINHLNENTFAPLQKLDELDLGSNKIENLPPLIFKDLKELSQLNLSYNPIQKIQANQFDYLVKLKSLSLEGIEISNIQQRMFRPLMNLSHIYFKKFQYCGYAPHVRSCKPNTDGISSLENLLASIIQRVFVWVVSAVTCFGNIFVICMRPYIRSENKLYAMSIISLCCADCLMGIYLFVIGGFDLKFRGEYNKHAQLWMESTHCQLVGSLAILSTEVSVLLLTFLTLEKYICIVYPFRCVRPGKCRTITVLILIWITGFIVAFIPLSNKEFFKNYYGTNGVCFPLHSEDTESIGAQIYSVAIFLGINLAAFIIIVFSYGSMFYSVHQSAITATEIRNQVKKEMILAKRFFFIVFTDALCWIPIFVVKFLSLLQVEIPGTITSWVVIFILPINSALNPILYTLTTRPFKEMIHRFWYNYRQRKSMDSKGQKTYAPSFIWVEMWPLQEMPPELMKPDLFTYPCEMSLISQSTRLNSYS
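cAMP rise read by TR-FRET after 30 min, 37C compound exposure (up to 58 uM) in RXFP1-transfected HEK293 cells with Ro 20174 present. EC50 from Hill-equation fits, with 29 nM porcine relaxin as 100% and buffer as basal.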
gsp antag: qHTS for Antagonists of gsp, the Etiologic Mutation Responsible for Fibrous Dysplasia/McCune-Albright Syndrome: qHTS; gsp-mutant cells, cAMP HTRF, 30 min; Potency, µM (series often up to 76.9 µM), hits mostly inhibitors; hit rate 0.4% among 340,000; calls by dose curve; cell line not stated here;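 also: intracellular cAMP measured with PDE inhibitor Ro 20-1724 present during compound exposure; nearly all actives have a fitted effect of over 65% in size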
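G418-selected cells were plated in DMEM/10% FBS for 16-24 h at 37C, then treated with compounds plus the PDE inhibitor […] (300 uM solution added) for 30 min at 37C. Intracellular cAMP was measured by HTRF after 30 min lysis at room temperature.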
Akt phos inh: HTS Assay for Inhibitors of Akt Phophorylation: Primary Screen; Neuro2A IGF-stimulated pAkt S473 HTRF, 20 min; hits give low values; activity change, % for hits at 50 µM; hit rate 0.32% among 360,000; AID 651550, 2012; in the data active = activity change below about -80%; inconclusive = mostly about -51% to -80%
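Neuro2A cells (4,500/well, DMEM with 0.5% FBS) were treated with compound at a single 50 µM final concentration, stimulated with 6 nM IGF for 20 min at 37 °C, and lysed. Phospho-Akt Ser473 was read by HTRF as 665/615 ratio ×10^4.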
gsp agonist: qHTS for Agonist of gsp, the Etiologic Mutation Responsible for Fibrous Dysplasia/McCune-Albright Syndrome: qHTS | gsp mutant cells, cAMP HTRF, 30 min | Potency, µM (titrated, usually from 76.9 µM), hits mostly activators | hit rate 0.13% among 340,000; active = well fitted activation curve with a large enough effect; inconclusive = small, poorly fitted or top-dose-only effect, or another doubt; inactive = no such curve, though single readings can be large or run the other way; cell line not stated here;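 also: phosphodiesterase inhibitor Ro 20-1724 added with compounds to block cAMP breakdown; nearly all actives have a fitted effect of over 60% in size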
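Cells stably selected in G418 were plated at 2000/well, grown 16-24 hr, then given compounds in DMSO with the PDE inhibitor […] (300 uM solution added) for 30 min at 37C; cAMP was read by HTRF.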
RXFP1 antagonist: qHTS Assay for Antagonists of the Relaxin Receptor RXFP1; Relaxin receptor 1 (Homo sapiens), Q9HBX9; HEK293-RXFP1, relaxin-stimulated cAMP HTRF, 30 min; hits give low values; activity change, negative = inhibition, % at 57.5 µM; hit rate 0.59% among 350,000; AID 1259400, 2018;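 active = activity change of -60% or lower, but not beyond a set lower limit; inconclusive = change between -60% and -40%, or beyond the set limit; inactive = change above -40%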
Numbers stand for hits; 0 = inactive; ? = inconclusive; - = no result given; [ ] = remark or other dose.

SMILES	RXFP1 ag	gsp antag	Akt phos inh	gsp agonist	RXFP1 antagonist
O=C1C(Cl)=C(Nc2ccccc2)C(=O)c2ccccc21	0	0	0	0	-
COCCn1cc(-c2csc(N)n2)c2ccccc21	0	0	0	0	0
C(=N\Nc1nc(Nc2ccccc2)nc(Nc2ccccc2)n1)/c1ccncc1	0	0	0	0	-60.9
O=C(CCOc1ccccc1)N(Cc1cccnc1)c1nc2ccc(F)cc2s1	0	-	-	-	0
CCCCS(=O)(=O)N[C@@H](Cc1ccc(OCCCCC2CCNCC2)cc1)C(=O)O	-	-	-	-	0
CC1CCN(C(=S)NC(=O)c2ccccc2)CC1	0	0	-111%	0	0
O=C(CN1C(=O)c2cccc3cccc(c23)C1=O)NCCN1CCOCC1	14.1µM	0	0	?	0
O=S(=O)(O)OCC1OC(OC2(COS(=O)(=O)O)OC(COS(=O)(=O)O)C(OS(=O)(=O)O)C2OS(=O)(=O)O)C(OS(=O)(=O)O)C(OS(=O)(=O)O)C1OS(=O)(=O)O (stereo not given)	-	-	-	-	0
CCSc1nnc(NC(=O)c2cc3c(s2)CCCC3)s1	?	0	-81%	0	0
CCOc1ccc(NC(=O)c2nc(S(=O)(=O)Cc3ccccc3F)ncc2Cl)cc1	0	-	-	-	?
CC(C)c1nc(N2CCN(C(=O)c3ccccc3)CC2)c(C#N)c2c1COC(C)(C)C2	0	0	0	0	0
O=[N+]([O-])c1ccc(O)c(C=Nc2cccc3ncccc23)c1	0	0	0	?	0
O=C(c1cc2ccccc2oc1=O)N1CCN(Cc2ccc3c(c2)OCO3)CC1	0	0	0	0	0
O=C(Nc1ccc(OC(F)F)cc1)c1ncc(Cl)c(Cl)c1Cl	0	11.2µM	0	0[15.4 µM]	0
Cc1ccccc1-c1nc2scc(CCNS(=O)(=O)c3ccccc3)n2n1	0	-	-	-	0
CCOC(=O)c1c(NC(=O)CSc2nc3ccc(OC)cc3[nH]2)sc2c1CC(C)(C)NC2(C)C	0	0	0	0[15.4 µM]	-62.2
CCN1C(=O)/C(=C/c2cn(-c3ccccc3)nc2-c2cccnc2)SC1=S	-	?	0	0	0
COCCOC(=O)c1[nH]c2c(c1C)C(=O)CC(c1cc(OC)ccc1OC)C2 (stereo not given)	0	0	0	0	0
CCOC(=O)C(=CNc1cc(C)ccc1[N+](=O)[O-])C(=O)OCC	0	?	0	0	0
O=C(Oc1ccnc2cc(Cl)ccc12)N1CCCCCC1	0	0	-96%	0	0
O=C(Cc1ccc(Cl)cc1)N/N=C/c1ccccc1	0	0	0	0	0
CSc1ccc(CN2CCN(C(=O)CC(C)C)CC2)cc1	0	0	0	0	-63
COc1ccc(-c2nnc(SCC(=O)c3ccc([N+](=O)[O-])cc3)o2)cc1OC	0	-	-	-	-
COCCCNC(=O)c1c(NC(=O)Cc2coc3cc(C)ccc23)sc2c1CCCC2	0	-	-	-	0
CCn1c(CNc2cccc(C(F)(F)F)c2)n[nH]c1=S	0	0	0	0	-110
SMILES	RXFP1 ag	gsp antag	Akt phos inh	gsp agonist	RXFP1 antagonist
CCCCc1nnc(NC(=O)Cc2ccc(OC)c(S(=O)(=O)N3CCOCC3)c2)s1	0	0	0	0	0
Cc1noc(C)c1C(=O)Nc1nc(-c2ccc([N+](=O)[O-])cc2)cs1	0	28µM	0	0	?
OCCn1c(-c2ccc3c(c2)OCO3)csc1=Nc1ccccc1	0	28µM	0	0	0
O=C(Nc1ccc(NS(=O)(=O)c2ccccc2)cc1)c1ccc(Cl)cc1	0	0	0	0[15.4 µM]	0
O=C(Nc1ccc2nc(SCC(=O)N3CCOCC3)sc2c1)c1ccc(Cl)cc1	0	-	-	-	?
Cc1ccc(C(=O)Nc2ccon2)cc1S(=O)(=O)N1CCCCCC1	0	0	0	0	0
COc1ccc2oc(=O)cc(CN3CCN(C(=O)c4ccccc4Br)CC3)c2c1	0	-	-	-	0
Cc1ccc(NC(=O)/C(=C/c2ccco2)c2ccccc2)c(C)c1	0	0	-129.2%	0	0
CCn1c(=O)c2c(nc3n2CCN3c2ccc(OC)cc2)n(C)c1=O	0	-	-	-	0
CC1=C(SCc2ccccc2)C(=O)c2ccccc2C1=O	-	0	0	11µM	?
CC(C)c1cc(-c2nc(-c3ccccc3)no2)n[nH]1	0	-	-	-	0
COC(=O)c1c(-c2ccco2)csc1NC(=O)C1CC=CCC1C(=O)O (stereo not given)	0	0	0	32µM	0
O=C(O)CCCCCN1C(=O)/C(=C/c2cn(-c3ccccc3)nc2-c2cccs2)SC1=S	-	35µM	0	?	0
CCCC(=O)Nc1nc(C)c(C(C)=O)s1	18µM	0	0	?	0
COc1ccc(-c2nc3nc(C)cc(Nc4cccc(C(F)(F)F)c4)n3n2)cc1	32µM	-	-	-	0
CCc1ccc(NC(=O)CC2C(=O)N(c3ccc(Cl)cc3)C(=O)N2Cc2ccco2)cc1 (stereo not given)	0	-	-	-	0
CCOCCCNC(=O)c1cccs1	0	0	-116%	?	0
COc1ccc2c(c1)c(CC(=O)OC/C=C(\C)CC/C=C(\C)CCC=C(C)C)c(C)n2C(=O)c1ccc(Cl)cc1	-	-	-	-	0
CNC(=O)C1CCC(=O)N1Cc1ccc(C)cc1 (stereo not given)	0	0	-	0	0
CCn1cc(C(=O)OCC(=O)Nc2cc(OC)cc(OC)c2)c(=O)c2ccc(C)nc21	0	-	-	-	-
CCCCCCC1NC(C(=O)O)CS1 (stereo not given)	0	0	-113%	0	0
CCCOc1cccc(C(=O)Nc2cc(NC(=O)c3ccco3)ccc2OC)c1	0	0	-107%	0	0
COC(=O)COc1ccc(S(=O)(=O)NCc2ccncc2)cc1	0	11.2µM	0	0	-
O=C(Nc1ccc2nc(SCC(=O)N3CCOCC3)sc2c1)c1cccc(Cl)c1	0	-	-	-	-82
Cc1c(C(=O)O)oc2ccc(S(=O)(=O)N3CC(C)CC(C)C3)cc12 (stereo not given)	0	0	0	0	0
OCCCc1nc2ccccc2n1CCOc1ccccc1	0	0	0	0	0
CCOc1ccccc1C(=O)Oc1c(S(=O)(=O)c2ccc(C)cc2)c(C)nn1-c1ccccc1	0	-	-	-	-
